The subject of test [1] is CAOV3. Kind of test: Primary qHTS to identify gynecologic anti-cancer compounds using libraries of approved drugs and bioactive compounds (AID 1345084). Also: nearly all actives have a fitted effect of over 55% in size. Also: potency is read from the fitted curve at half-maximal effect. The note with it: Gynecologic cancer cell panel viability, ATPlite luminescence, 48 h; series mostly up to 57.5 µM. The method, boiled down:
(§1)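 Five-concentration response, 48 h; readout is ATP-driven luciferase luminescence.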
A general note: qHTS replaces the single test concentration by a dilution series.

For test [2], the system named is CASKI. The test is described as above. Particulars: Gynecologic cancer cell panel viability, ATPlite luminescence, 48 h; series mostly up to 57.5 µM. A digest of the protocol:
as §1

The subject of test [3] is Es-2. The description is as above. Particulars: Gynecologic cancer cell panel viability, ATPlite luminescence, 48 h; series mostly up to 57.5 µM. The method, boiled down:
as §1
For orientation: Cellular ATP, detected with luciferase, serves as a proxy for viable cell number.

Test [4] concerns HeLa. The test is described as above. Particulars: Gynecologic cancer cell panel viability, ATPlite luminescence, 48 h; series mostly up to 57.5 µM. The method, boiled down:
as §1

Test [5] has as its system Hek293T. The test is described as above. Particulars: Gynecologic cancer cell panel viability, ATPlite luminescence, 48 h, control line for the selectivity index; series mostly up to 57.5 µM. The method, boiled down: as §1
The subject of test [6] is JEG-3. Described as above. The note with it: Gynecologic cancer cell panel viability, ATPlite luminescence, 48 h; series mostly up to 57.5 µM. A digest of the protocol:
as §1

Test [7] relates to OV90. The test is described as above. Particulars: Gynecologic cancer cell panel viability, ATPlite luminescence, 48 h; series mostly up to 57.5 µM. The method, boiled down:
as §1

Test [8] relates to PA-1. The test is described as above. Particulars: Gynecologic cancer cell panel viability, ATPlite luminescence, 48 h; series mostly up to 57.5 µM. The method, boiled down:
as §1

Test [9] has as its system SKOV3. Described as above. Particulars: Gynecologic cancer cell panel viability, ATPlite luminescence, 48 h; series mostly up to 57.5 µM. A digest of the protocol:
as §1

The subject of test [10] is Tov-21-G. Described as above. Particulars: Gynecologic cancer cell panel viability, ATPlite luminescence, 48 h; series mostly up to 57.5 µM. A digest of the protocol:
as §1

For test [11], the system named is Tov112D. The description is as above. Particulars: Gynecologic cancer cell panel viability, ATPlite luminescence, 48 h; series mostly up to 57.5 µM. The method, boiled down:
as §1

Test [12] in a line: Drug repurposing screens with cells derived from glioblastoma tumor samples (AID 1345199). Also: nearly all actives have a fitted effect of over 40% in size. Also: potency is read from the fitted curve at half-maximal effect. As to activity, negative = cell killing: % is scaled to controls: 0 for no effect and ±100 for the full control effect. Particulars: GBM patient neurospheres viability, ATP luminescence, 48 h. The method, boiled down: (§2)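 Primary testing used CD133+ neurospheres from four GBM patients, seven concentrations, 48 h exposure and ATP-based viability; confirmation added three slower-growing patient lines.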
For test [13], the system named is astro. The description is as above. The note with it: viability, ATP luminescence, 48 h; series mostly up to 45.9 µM. The method, boiled down:
as §2

The target of test [14] is Nuclear receptor subfamily 1 group I member 2 (Rattus norvegicus) (UniProt Q9R1A7). Kind of test: qHTS assay for small molecule activators of the rat pregnane X receptor (rPXR) signaling pathway (AID 651751; call rule not given here; also: 0% is about no effect). Particulars: rPXR reporter cells, luciferase (One-Glo), 24 h.
Sequence of Nuclear receptor subfamily 1 group I member 2 (Rattus norvegicus) (Q9R1A7 whole entry, looked up): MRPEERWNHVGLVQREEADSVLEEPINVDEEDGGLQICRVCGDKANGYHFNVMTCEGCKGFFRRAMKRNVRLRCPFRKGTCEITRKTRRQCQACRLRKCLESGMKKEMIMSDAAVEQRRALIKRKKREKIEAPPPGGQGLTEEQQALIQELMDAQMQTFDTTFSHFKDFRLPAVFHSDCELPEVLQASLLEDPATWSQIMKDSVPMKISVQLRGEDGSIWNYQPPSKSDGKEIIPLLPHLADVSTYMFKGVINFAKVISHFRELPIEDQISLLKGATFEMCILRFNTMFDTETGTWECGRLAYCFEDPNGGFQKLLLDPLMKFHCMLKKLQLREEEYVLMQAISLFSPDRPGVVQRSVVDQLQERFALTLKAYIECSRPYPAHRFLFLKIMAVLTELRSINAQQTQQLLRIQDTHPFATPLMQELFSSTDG
A short description of test [15]: qHTS assay for small molecule activators of the human pregnane X receptor (PXR) signaling pathway (AID 720659; call rule not given here; also: 0% is about no effect).
Setting [16] is: at 45.9 µM (top of the series), tumour line B.
Setting [17] is: at 45.9 µM (top of the series), tumour line D.

SMILES strings stand for the structures. Results filed as inconclusive are left out. More than one record can exist for a structure, and the calls need not agree. The source made the active and inactive calls. Unless noted, calls follow the shape of the dose curve; as a rule, active = well fitted curve in the direction sought with a large enough effect; inconclusive = small, poorly fitted or top-dose-only effect, or another doubt; inactive = no such curve, though single readings can be large; an effect the other way counts as inactive or inconclusive.

Consider `Oc1cc(Cl)ccc1Oc1ccc(Cl)cc1Cl`, for which the Potency entry in test [1], in test [3], in test [5], in [6], in test [7] and in [8] was “inactive” throughout. Also, the Potency entry in test [10] and in [11] was “inactive” each time. For the same compound, the Potency was 39.8 µM (active) and inactive in [2]; 44.7 µM (active) and inactive in [4]; 35.5 µM (active) and inactive in [9]; 28.2 µM (active) in [13]. In addition, in [12] (at 46 µM (top of the series), tumour line A), the activity, negative = cell killing is -27.9% (inactive). For the same compound, the max response in [14] is -4.24% (inactive). Besides, the compound was called inactive in test [15].

On to `CN(C)[C@@H]1C(=O)C(C(N)=O)=C(O)[C@@]2(O)C(=O)C3=C(O)c4c(O)cccc4[C@@](C)(O)[C@H]3C[C@@H]12`, for which the Potency entry in [1], in test [2], in [3], in test [4], in [5] and in [6] was “inactive” throughout. Moreover, the Potency entry in [7], in [8], in test [9], in [10], in test [11] and in test [13] was “inactive” throughout. In addition, the activity, negative = cell killing in test [12] (at 21.2 µM (top of the series), tumour line B) is -16.2% (inactive); in test [12] (at 21.2 µM (top of the series), tumour line D), -21.5% (inactive).

Consider `CC(C)(C)NCC(O)c1cc(Cl)c(N)c(Cl)c1` (stereo unspecified), for which the Potency entry in test [1], in [2], in test [3], in [4], in test [5] and in test [6] was “inactive” each time. Moreover, the Potency result in [7], in test [8], in test [9], in [10], in [11] and in test [13] was “inactive” throughout. The activity, negative = cell killing was -4.05% (inactive) in test [12] (setting [16]) and -25.9% (inactive) in test [12] (setting [17]).

As to `O=c1[nH]c2ccccc2n1CCCN1CCC(n2c(=O)[nH]c3cc(Cl)ccc32)CC1`, the Potency result in test [1], in test [2], in test [3], in test [4], in test [5] and in test [6] was “inactive” throughout. The Potency result in test [7], in [8], in test [9], in [10], in [11] and in [13] was “inactive” in each case. Besides, the activity, negative = cell killing in [12] (setting [16]) was -24.9% (inactive). The Potency in test [12] (tumour line A) was 2.82 µM (active).

Take `Cc1ccc2c(c1)C1CN(C)CCC1N2` (stereo unspecified): the Potency result in [1], in [2], in test [3], in test [4], in test [5] and in test [6] was “inactive” throughout. The Potency entry in [7], in [8], in [9], in [10], in test [11] and in test [13] was “inactive” in each case. The activity, negative = cell killing in test [12] (setting [16]) was -7.68% (inactive); in test [12] (setting [17]), -17.4% (inactive).

With `NCC(O)c1ccc(O)cc1` (stereo unspecified), the Potency result in [1], in test [2], in test [3], in test [4], in test [5] and in test [6] was “inactive” each time. The Potency entry in test [7], in test [8], in [9], in [10], in [11] and in test [13] was “inactive” throughout. Further, the results for the activity, negative = cell killing in test [12] (setting [16]) and in [12] (setting [17]) were -12.4% (inactive) and -9.81% (inactive), respectively. The max response in test [14] is 2.53% (inactive). In addition, the compound was called inactive in [15].

With `CCCN1CCC[C@@H]2Cc3[nH]ncc3C[C@H]21`, the Potency entry in test [1], in test [2], in test [3], in test [4], in test [5] and in test [6] was “inactive” each time. Also, the Potency result in test [7], in test [8], in test [9], in test [10], in test [11] and in test [13] was “inactive” each time. Besides, the activity, negative = cell killing in [12] (setting [16]) is -3.57% (inactive); in test [12] (setting [17]), -3.31% (inactive).

Consider `C[C@]12CC[C@H]3[C@@H](CCC4=CC(=O)CC[C@@H]43)[C@@H]1CC[C@@H]2OC(=O)CCc1ccccc1`, for which the Potency entry in test [1], in test [2], in test [3], in [5], in test [6] and in test [7] was “inactive” throughout. Moreover, the Potency entry in [9], in [10] and in test [11] was “inactive” in each case. The Potency in test [4] was 3.55 µM (active).

These data come from PubChem BioAssay (NCATS).
